Patent US20150152398, “Endoribonuclease and Methods of Use Thereof” (The Regents of the University of California, published 2015)

Molecular target: T1, TtCas6A H37A (Thermus thermophilus HB8, H37A)
T1 chain: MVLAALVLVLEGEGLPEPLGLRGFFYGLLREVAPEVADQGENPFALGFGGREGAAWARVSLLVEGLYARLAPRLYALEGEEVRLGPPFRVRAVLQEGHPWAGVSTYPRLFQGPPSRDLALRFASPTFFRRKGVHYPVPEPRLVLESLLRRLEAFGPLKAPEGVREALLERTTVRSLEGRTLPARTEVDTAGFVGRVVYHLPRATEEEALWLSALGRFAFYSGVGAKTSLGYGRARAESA
Test: EMSA; Kd in FIG. 24D only
Settings: chain copies: 2 inferred; label: 5'-32P (EMSA); hairpin; ssRNA
Source text: FIG. 22 illustrates that TtCas6A and TtCas6B both cleave repeats R1 and R3 and retain their cleaved products. (A) Sequences and predicted secondary structures of T. thermophilus CRISPR repeats. Sites of cleavage are indicated with blue arrows. TtCas6e (TTHB192) cleaves repeat R2, while TtCas6A (TTHA0078) and TtCas6B (TTHB231) both cleave repeats R1 and R3. (B) Cleavage product binding affinities of TtCas6A and TtCas6B enzymes. Maltose binding protein (MBP)-fused TtCas6A or TtCas6B were bound to in 5′-radiolabelled, vitro transcribed R1 and R3 RNAs. Bound and unbound fractions were resolved by electrophoresis on a native polyacrylamide gel and visualized by phosphorimaging. The data for these and all subsequent binding assays were fit with standard binding isotherms (solid line). Error bars on each data point denote standard error of the mean (SEM) from three independent experiments. (C) Experiments to confirm single turnover. RNA cleavage assays were carried out at indicated protein:RNA ratios. RNA cleavage was monitored using denaturing polyacrylamide gel electrophoresis. The data from these and all subsequent endoribonuclease activity assays were fit with single exponential curves to yield first-order rate constants. (Top to bottom: FIG. 22A, SEQ ID NOs: 1, 2, 55).
To test the importance of the stem sequence for substrate RNA recognition by TtCas6A, a series of EMSAs was performed using R1 repeat-derived RNAs that carried single base pair substitutions (C-G→A-U). All mutant RNAs contained the complete 5′ segment and additional two nucleotides downstream of the cleavage site. Compared to the wild-type RNA, substitution of any of the four C-G base pairs in the stem led to about five-fold decrease in affinity (FIG. 24C). This is consistent with the observation that the lower three C-G base pairs are specifically read out by Arg129. The binding defect observed upon mutation of the closing (uppermost) base pair could be due to loss of stability of the stem-loop structure, which is determined by the closing base-pair (Serra et al, 1993). To further investigate the protein determinants of RNA binding, we tested the TtCas6A mutants H37A and R129A and performed binding assays using substrates R1 and R3 (FIG. 24D).

Row | Sequence | binding signal
1 | GUUGCAAACCUCGUUAGCCUCGUAGAGGAUUGAAAC | ~90 fold lower affinity than WT
2 | GUUGCAAGGGAUUGAGCCCCGUAAGGGGAUUGCGAC | ~70 fold lower affinity than WT
